Experimental findings from PubChem BioAssay (NCI) are described below.

The nature of test [1]: NCI Yeast Anticancer Drug Screen. Data for the rad50 strain (AID 155).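 Further: 0% = growth of vehicle-only cultures of the same strain.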 The settings on record: S. cerevisiae rad50 strain growth inhibition; at 50.0 µM; hits give high values. A digest of the protocol: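 Yeast carrying a defined DNA repair defect were exposed to test compounds, and growth was compared with vehicle-treated controls to give percent inhibition.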
Test [2] in a line: NCI Yeast Anticancer Drug Screen. Data for the mec2-1 strain (AID 157). The conditions noted are these: S. cerevisiae mec2-1 strain, at 50.0 µM, hits give high values. A digest of the protocol:
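Using mec2-1 yeast: add compound, measure growth, express inhibition versus vehicle-treated cultures.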

The nature of test [3]: NCI Yeast Anticancer Drug Screen. Data for the sgs1 mgt1 strain (AID 161).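 Further: 0% = growth of cultures given vehicle only.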 The conditions noted are these: S. cerevisiae sgs1 mgt1 strain, at 50.0 µM, hits give high values. In short, it runs like this:
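Yeast cells carrying a defined DNA-repair defect were exposed to test compounds. Growth inhibition was measured relative to vehicle-treated controls.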

The nature of test [4]: NCI Yeast Anticancer Drug Screen. Data for the cln2 rad14 strain (AID 165).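 Further: 0% = growth equal to vehicle treated cultures.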 The conditions noted are these: S. cerevisiae cln2 rad14 strain, at 50.0 µM, hits give high values. A digest of the protocol:
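Yeast strain cln2 rad14, bearing defects in cell cycle control and DNA repair, serves as the test system; values reflect growth inhibition compared with vehicle.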

Test [5] is described as follows: NCI Yeast Anticancer Drug Screen. Data for the bub3 strain (AID 167). The conditions noted are these: S. cerevisiae bub3 mutant strain, at 50.0 µM, hits give high values. A digest of the protocol: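 Compounds were applied to a genetically altered yeast strain carrying a cell-cycle control defect. Growth inhibition was scored against vehicle-treated controls.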
Test [6] is described as follows: NCI Yeast Anticancer Drug Screen. Data for the mlh1 rad18 strain (AID 175). The conditions noted are these: S. cerevisiae mlh1 rad18 strain growth inhibition; at 50.0 µM; hits give high values. A digest of the protocol: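 Steps: expose repair-defective yeast to compound; measure growth; express inhibition against vehicle-treated controls.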

About 79,000 compounds went through this panel and 15% of them were active in at least one assay; those are over-represented in the sample as a whole. A number with no mark means an inactive call. Active and inactive are the calls of the source. No stated cut-off is given here; in the data, active means growth inhibition above about 70%; inactive means the rest.

For `NC(=O)C1=CC2C3C=CC2(O)C(=O)OC3O1` (stereo unspecified), the growth inhibition is -15.3% in test [1]; -28.6% in test [2]; -12.6% in test [3]; 3.2% in test [4]; -22.9% in test [5]; -11.1% in test [6].

Take `CCOC(=O)c1cc(=O)[nH]c(N)n1`: the growth inhibition in test [1] is -6.4%; in test [2] it was -10.8%; in test [3], -1.55%; in test [4], -38.2%; in test [5] it was 10.4%; in test [6], -4.15%.

`COc1cccc2c1CCC(=O)C2`: the growth inhibition in test [1] is -31.7%; in test [2], -44.8%; in test [3], -35.1%; in test [4], 8%; in test [5] it was -44.8%; in test [6], -18.3%.

For `CSc1nc2ccc(NCn3c(=O)sc4cc(Br)ccc43)cc2s1`, the growth inhibition in test [1] was 1%; in test [2], 38.9%; in test [3] it was 4.6%; in test [4], 30.9%; in test [5], 65.5%; in test [6], 42%.

In the case of `O=c1[nH]c(-c2ccccc2)c(-c2ccccc2)nc1Cl`, the growth inhibition in test [1] is 6.35%; in test [2], 1.8%; in test [3] it was 6.5%; in test [4], -11.7%; in test [5] it was -19.1%; in test [6], 18.1%.

For `NCCCc1ccc(C(=O)O)cc1`, the growth inhibition in test [1] is -23.8%; in test [2], 1.85%; in test [3], -0.5%; in test [4], -40.2%; in test [5], 5.85%; in test [6], 7.75%.

As to `CN(/N=C\c1ccc2ccccc2c1)C1=NCCCCN1`, the growth inhibition in test [1] is -2.05%; in test [2], -5.45%; in test [3] it was -27.6%; in test [4] it was -37%; in test [5], -0.1%; in test [6], 1.6%.

For the compound `CN(C)c1nc(OC2C(C3COC(C)(C)O3)OC3OC(C)(C)OC32)nc(N(C)C)n1` (stereo unspecified), the growth inhibition in test [1] was 36.9%; in test [2] it was -9.65%; in test [3], 9.65%; in test [4], 26%; in test [5] it was -4.35%; in test [6], 2.15%.

As to `COc1cc(C)cc(O)c1C=O`, the growth inhibition in test [1] is 9.9%; in test [2] it was -9.95%; in test [3], -0.1%; in test [4], -17.1%; in test [5], -0.2%; in test [6], 3.45%.

On to `O=C1c2ccccc2C(=O)N1CCc1ccccc1`, for which the growth inhibition in test [1] is -12.1%; in test [2] it was 7%; in test [3], -6.9%; in test [4], -36%; in test [5], 16.6%; in test [6], 14.1%.

For `COC(=O)C1CCc2ccccc2C1=O` (stereo unspecified), the growth inhibition is -12.6% in test [1]; -13.7% in test [2]; 1.95% in test [3]; 6.4% in test [4]; 2.7% in test [5]; 12.2% in test [6].

`OCCSCCCCCCSCCO`: the growth inhibition in test [1] was 6.95%; in test [2], 1.7%; in test [3], 5.85%; in test [4], 10.6%; in test [5], 2.7%; in test [6] it was 5.8%.

As to `C1=CCSC(Nc2ccccc2)=NC1`, the growth inhibition in test [1] is 7.65%; in test [2], 3.35%; in test [3], -7.05%; in test [4], -2.6%; in test [5], 0.75%; in test [6], -5.85%.

Turning to `Cn1c(=O)c2cc(O)cnc2n(C)c1=O`, the growth inhibition in test [1] was 4.8%; in test [2], -5.8%; in test [3] it was 0.3%; in test [4], -14.7%; in test [5], -7.35%; in test [6], -3%.

Regarding `CC(C)=CCc1c(O)ccc(C(=O)[C@H]2C(c3ccc(O)cc3O)CC(C)=C[C@@H]2c2c(O)cc(O)c3c(=O)c(CC=C(C)C)c(-c4ccc(O)cc4O)oc23)c1O` (stereo partly specified), the growth inhibition in test [1] was 88.4% (active); in test [2], 90% (active); in test [3], 92% (active); in test [4], 89% (active); in test [5], 90.2% (active); in test [6] it was 89.8% (active).

As to `CC1(C)CC([NH-])(C(=O)O)CC(C)(C)N1O.CC1(C)CC([NH-])(C(=O)O)CC(C)(C)N1O.[Pt+2]`, the growth inhibition was -5.65% in test [1]; -8.75% in test [2]; -6.5% in test [3]; -45.6% in test [4]; -1.05% in test [5]; -23.8% in test [6].

In the case of `O=C(O)/C=C\c1ccc(OC(=O)c2ccccc2)cc1`, the growth inhibition in test [1] was -1.1%; in test [2] it was -12.6%; in test [3], -21%; in test [4], -24.6%; in test [5], -4.95%; in test [6], 33.1%.

As to `O=S(=O)(O)c1cc(O)c2ccc3c(S(=O)(=O)O)cc(S(=O)(=O)O)c4ccc1c2c34`, the growth inhibition was -11.7% in test [1]; -23.1% in test [2]; -2.85% in test [3]; 6.8% in test [4]; 10.6% in test [5]; 3.75% in test [6].

Regarding `Cn1c2ccccc2c(=S)c2c(O)cc3c(c21)C=CC(C)(C)O3`, the growth inhibition in test [1] is 28.8%; in test [2] it was 6.3%; in test [3], -0.7%; in test [4], 22.9%; in test [5], 9.85%; in test [6], 21.6%.

Turning to `CCCNC(=S)N=Nc1c(O)[nH]c2ccccc12`, the growth inhibition in test [1] is -46.2%; in test [2], -55.8%; in test [3], -25.1%; in test [4], -31.5%; in test [5], -22.2%; in test [6] it was -11.2%.

For the compound `CC(=O)NNc1nc(C)c(C(/C=C/c2ccc(NC(C)=O)cc2)=N/NS(=O)(=O)c2ccc(C)cc2)s1`, the growth inhibition is -6.75% in test [1]; -23.8% in test [2]; 3.15% in test [3]; -6.2% in test [4]; 6.35% in test [5]; -21.4% in test [6].
